Assay results: PubChem BioAssay AID1159580 (chemical genetic matrix, 2015)
“And” between values parts separate entries of the source, which are not always exact repeats. Equal values may be shown once. About 2,000 (36%) of roughly 5,500 compounds were called active. Roughly 18% stayed inconclusive and do not appear here. No stated cut-off is given here; in the data, active means normalized growth mostly below about 0.91 (no sharp cut-off); inconclusive means no clear call, values can overlap the other calls; inactive means mostly above about 0.92. The list shows a part of the results.

Assay: chemical genetic growth profiling, strain panel (AID 1159580);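 further: tested at 20 µM; growth read once vehicle control cultures reached saturation at 30 °C; 1 = growth at the plate median or of vehicle wells; lower values mean less growth of the strain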
Settings: S. cerevisiae deletion strains, growth OD

Measured: normalized growth

COc1ccc2c3c([nH]c2c1)C(C)=NCC3
inactive: locus YAL013W, strain DEP1, hits give low values 1.01 | locus YAL021C, strain ccr4, hits give low values 0.997 | locus YAL026C, strain drs2, hits give low values 1.02 | locus YAL030W, strain snc1, hits give low values 1.01 | locus YBL061C, strain skt5, hits give low values 1.01 | locus YBR009C, strain hhf1, hits give low values 0.989 | locus YBR021W, strain FUR4, hits give low values 1.01 | locus YBR023C, strain chs3, hits give low values 0.999 | locus YBR171W, strain sec66, hits give low values 1.01 | locus YBR229C, strain ROT2, hits give low values 1 | locus YBR231C, strain swc5, hits give low values 0.997 | locus YBR279W, strain paf1, hits give low values 1.01 | locus YCL016C, strain dcc1, hits give low values 1 | locus YCL029C, strain bik1, hits give low values 0.984 | locus YCL069W, strain vba3, hits give low values 1.01 | locus YCR088W, strain abp1, hits give low values 1.01 | locus YDL005C, strain med2, hits give low values 0.99 | locus YDL035C, strain GPR1, hits give low values 1.02 | locus YDL040C, strain nat1, hits give low values 0.986 | locus YDL074C, strain BRE1, hits give low values 1 | locus YDL101C, strain DUN1, hits give low values 1.01 | locus YDL134C, strain PPH21, hits give low values 1 | locus YDL185W, strain tfp1, hits give low values 0.975 | locus YDL192W, strain arf1, hits give low values 0.993 | locus YDR001C, strain nth1, hits give low values 1.02 | locus YDR069C, strain doa4, hits give low values 0.992 | locus YDR101C, strain arx1, hits give low values 0.986 | locus YDR137W, strain rgp1, hits give low values 1.01 | locus YDR150W, strain NUM1, hits give low values 1.01 | locus YDR159W, strain sac3, hits give low values 1 | locus YDR162C, strain NBP2, hits give low values 1 | locus YDR195W, strain ref2 0.954 | locus YDR297W, strain sur2, hits give low values 0.991 | locus YDR318W, strain mcm21, hits give low values 0.983 | locus YDR334W, strain swr1, hits give low values 1.01 | locus YDR335W, strain msn5, hits give low values 1.01 | locus YDR388W, hits give low values 0.983 | locus YDR392W, strain spt3, hits give low values 1.01 | locus YDR502C, strain sam2, hits give low values 0.989 | locus YEL003W, strain gim4, hits give low values 1 | locus YEL037C, strain rad23, hits give low values 1 | locus YEL061C, strain CIN8 (second series), hits give low values 1.03 | locus YEL061C, strain CIN8, hits give low values 1.01 | locus YER015W, strain faa2, hits give low values 0.988 | locus YER016W, strain bim1, hits give low values 1 | locus YER110C, hits give low values 0.981 | locus YER111C, strain swi4, hits give low values 0.993 | locus YER155C, strain BEM2 (second series), hits give low values 0.98 | locus YER155C, strain BEM2, hits give low values 1.01 | locus YER167W, strain BCK2, hits give low values 1.01 | locus YFR010W, strain ubp6, hits give low values 0.999 | locus YGL078C, strain dbp3, hits give low values 0.987 | locus YGL086W, strain mad1, hits give low values 0.991 | locus YGL167C, strain pmr1, hits give low values 0.993 | locus YGL173C, strain kem1, hits give low values 0.984 | locus YGL227W, strain vid30, hits give low values 1 | locus YGL240W, strain doc1, hits give low values 1.01 | locus YGL248W, strain PDE1, hits give low values 1 | locus YGL253W, strain hxk2, hits give low values 1.03 | locus YGR078C, strain PAC10, hits give low values 1 | locus YGR135W, strain pre9, hits give low values 0.988 | locus YGR229C, strain SMI1, hits give low values 1.03 | locus YGR252W, strain gcn5, hits give low values 0.963 | locus YHR013C, strain ard1, hits give low values 0.948 | locus YHR027C, strain rpn1, hits give low values 1.01 | locus YHR030C, strain SLT2, hits give low values 1.01 and 0.978 | locus YHR079C, strain IRE1 (second series), hits give low values 0.992 | locus YHR079C, strain IRE1, hits give low values 1 | locus YHR094C, strain hxt1, hits give low values 0.991 | locus YHR129C, strain ARP1, hits give low values 0.999 | locus YHR142W, strain chs7, hits give low values 1.01 | locus YHR200W, strain rpn10, hits give low values 0.982 | locus YIL066C, strain RNR3, hits give low values 1.01 | locus YIL073C, strain SPO22, hits give low values 1.03 | locus YIL125W, strain kgd1, hits give low values 0.988 | locus YIR030C, strain dcg1, hits give low values 0.988 | locus YJL092W, strain hpr5, hits give low values 1.02 | locus YJL095W, strain BCK1 (second series), hits give low values 1 | locus YJL095W, strain BCK1, hits give low values 1.02 and 0.991 | locus YJL115W, strain asf1, hits give low values 0.994 | locus YJL129C, strain trk1, hits give low values 1.02 | locus YJL134W, strain LCB3, hits give low values 1 | locus YJL154C, strain vps35, hits give low values 1 | locus YJL164C, strain tpk1, hits give low values 1 | locus YJL166W, strain qcr8, hits give low values 1 | locus YJL168C, strain set2, hits give low values 0.986 | locus YJL187C, strain SWE1 (second series), hits give low values 1.01 | locus YJL187C, strain SWE1, hits give low values 0.993 | locus YJR043C, strain POL32, hits give low values 0.982 | locus YJR066W, strain TOR1, hits give low values 0.929 | locus YJR075W, strain HOC1, hits give low values 1.01
